High-throughput results from PubChem BioAssay.
This is a sample that favours compounds with a hit; in the whole collection about 4.8% have one here.
ATXN2 expr inh = inhibitors of ATXN2 expression; HEK-293 ATXN2-luciferase reporter, luminescence, 24 h; Potency, µM (series often up to 57 µM), most hits filed as inhibitors; 0.72% of 360,000 active; AID 1745845; further: nearly all actives have a fitted effect of over 55% in size
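qHTS (up to 57 uM final) was run with 24 h compound exposure of reporter cells at 37 °C. Each well was multiplexed: SteadyGlo luminescence measured ATXN2-luciferase expression after a fluorogenic Gly-Phe-AFC viability readout (25 uM final).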
D3 ag = D3 dopamine receptor (human) agonism | D3R DiscoveRx beta-arrestin cells, luminescence, 90 min | P35462 | max activation, % | 0.58% of 410,000 active; in the data active means max activation above about 30%
Target sequence (P35462 whole entry, looked up): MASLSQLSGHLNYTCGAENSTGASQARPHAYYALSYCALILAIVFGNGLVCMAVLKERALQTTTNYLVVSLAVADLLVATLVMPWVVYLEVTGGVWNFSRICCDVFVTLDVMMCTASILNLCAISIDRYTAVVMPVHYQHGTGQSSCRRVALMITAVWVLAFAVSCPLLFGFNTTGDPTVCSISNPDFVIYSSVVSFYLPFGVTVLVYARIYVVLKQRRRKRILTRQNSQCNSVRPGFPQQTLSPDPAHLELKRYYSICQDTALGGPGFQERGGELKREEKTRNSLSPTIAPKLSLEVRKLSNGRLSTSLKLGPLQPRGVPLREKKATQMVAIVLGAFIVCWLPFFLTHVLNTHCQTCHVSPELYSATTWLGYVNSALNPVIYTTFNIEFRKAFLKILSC
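Agonist-mode cell screen: cells plated at 1500/well and incubated overnight at 37 °C, then exposed to library compounds for 90 min at 37 °C. Detection reagent was added for 30–60 min at room temperature, and luminescence was read.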
D3 antag = antagonists of human D3 dopamine receptor. P35462. D3R cells, DiscoveRx beta-arrestin luminescence, antagonist mode; hits give low values. max response, negative = inhibition, %. 2.5% of 360,000 active; in the data active means max response below about -50%; inconclusive means no clear call, values can overlap the other calls
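Cells expressing the human receptor were seeded at 1500 cells/well, incubated overnight at 37 degrees C in 5% CO2, then exposed to library compounds with dopamine controls for 90 minutes at 37 degrees C before luminescent detection.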
HepG2 tox = kills HepG2 cells in TGF-b inhibitor counter-screen; HepG2 CAGA-GFP viability, ATP luminescence, 18 h; Potency, µM (top dose mostly 46.1 µM), usual class: cytotoxic; 0.76% of 410,000 active; AID 588856
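CellTiter-Glo luminescence gave cytotoxicity after 18 hours at 37 degrees C. The cells were HepG2 CAGA-GFP in 1% FBS DMEM, stimulated with 500 pg/mL TGF-beta after compound addition. %Activity was normalised to no-cell wells (complete cell-killing) and DMSO (no toxicity), and curves were fitted and classified.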
S2 tox = cell viability loss in ATXN counter-screen; 0.49% of 400,000 active; Potency, µM (titrated, usually from 56.7 µM), hits mostly cytotoxic; S2 cells (HEK-293 line with an ATXN2-luciferase reporter) viability, CellTiter-Fluor protease fluorescence, 24 h; further: nearly all actives have a fitted effect of over 40% in size
TGFb inhibitor = blocks TGF-b signaling; HepG2 CAGA-GFP TGF-b/SMAD3 reporter, GFP fluorescence, 18 h; TGF-beta stimulated, 500 pg/mL final; Potency, µM (top dose mostly 46.1 µM), usual class: inhibitors; 1.2% of 410,000 active; further: nearly all actives have a fitted effect of over 65% in size
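GFP signal (ex488/em500-530) from TGF-beta-stimulated HEPG2 CAGA-GFP cells, 500 pg/mL final, 18 h at 37 degrees C in DMEM plus 1% FBS, normalized to unstimulated and DMSO-stimulated controls.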
Of the large screens only hits and unclear results are named; the others gave an inactive call. Unless noted, the call rests on the fitted dose curve; in most records, active means well fitted curve in the direction sought with a large enough effect; inconclusive means small, poorly fitted or top-dose-only effect, or another doubt; inactive means no such curve, though single readings can be large; an effect the other way counts as inactive or inconclusive.

O=[N+]([O-])c1cc(Br)cc(C=Nc2ccc3c(c2)OCO3)c1O	D3 antag -78, TGFb inhibitor inconclusive (no result: ATXN2 expr inh)
Cc1ccc(OCc2ccc(C(=O)Nc3cc(C)on3)o2)c([N+](=O)[O-])c1	none
COc1ccc(Oc2ccc(/C=C/C(=O)c3cccc(OC)c3)cc2[N+](=O)[O-])cc1	ATXN2 expr inh inconclusive, D3 antag -56.1 (no result: S2 tox)
CC1(C)SC(=S)N(/N=C/c2ccccc2)C1N(O)C(=O)Nc1ccc([N+](=O)[O-])cc1 (configuration not stated)	D3 antag -56.1, HepG2 tox 11.2µM, TGFb inhibitor inconclusive
CCCCn1c(SCC(=O)c2ccc(O)c(O)c2)nc2ccsc2c1=O	S2 tox inconclusive, TGFb inhibitor inconclusive
COc1ccc(NC(=O)c2ccc([N+](=O)[O-])o2)cc1	TGFb inhibitor 11µM
CCOc1cc(CNC2CCCC2)cc(Cl)c1OCc1ccc(F)cc1	ATXN2 expr inh 22µM, HepG2 tox 11µM, S2 tox 28µM, TGFb inhibitor inconclusive
Cc1ccc(C(=O)NC(Cc2ccccc2C(F)(F)F)C(=O)O)cc1 (configuration not stated)	D3 ag 40, D3 antag inconclusive
O=C(COc1ccccc1-c1ccccc1)N/N=C/c1ccc2ccccc2c1	ATXN2 expr inh inconclusive, S2 tox inconclusive, TGFb inhibitor 7.1µM
NC(N)=NCCCC(NC(=O)c1ccccc1)C(=O)Nc1ccc([N+](=O)[O-])cc1 (configuration not stated)	D3 antag -94
CCN(C(=O)Cn1cnc2onc(-c3ccc(F)cc3)c2c1=O)c1cc(C)ccc1C	none (no result: D3 antag)
Cc1ccc(C(=O)N2CCCC(N(C)Cc3ccccc3)C2)s1 (configuration not stated)	D3 antag -62
COc1ccccc1/C=C/C=N/n1c(-c2ccc(Cl)cc2)n[nH]c1=S	D3 antag -62.6
Cc1cccc(CNC(=O)c2cnn(-c3ncc(C)c(-c4cccs4)n3)c2C2CC2)n1	none (no result: ATXN2 expr inh, D3 ag, D3 antag, HepG2 tox, TGFb inhibitor)
COc1cc(=O)n2c(c1C(=O)NC(C)c1ccco1)CCN(Cc1ccccc1Cl)CC2 (configuration not stated)	none (no result: ATXN2 expr inh, D3 ag, D3 antag, HepG2 tox, TGFb inhibitor)
COc1cc([N+](=O)[O-])cc(/C=N/NC(=O)Cn2nccc2C)c1O	ATXN2 expr inh inconclusive, D3 antag -53, S2 tox inconclusive
CCc1cccc(NC(=S)N2CCC(c3ccccc3)C2)c1 (configuration not stated)	HepG2 tox 16µM
S=c1[nH]nc(-c2ccccc2)n1/N=C/C=C/c1ccco1	none
CS(=O)(=O)N(CC(=O)NCC1CCCO1)c1cc(Cl)cc(Cl)c1 (configuration not stated)	D3 antag -97
CCC1CN(Cc2cn[nH]c2-c2ccc(OC)cc2)Cc2cc(OC)ccc2O1 (configuration not stated)	none (no result: ATXN2 expr inh, D3 ag, D3 antag, HepG2 tox, TGFb inhibitor)
CCOC(=O)c1ccc(NC(=O)C(CC)Sc2nc3ncccc3o2)cc1 (configuration not stated)	none (no result: ATXN2 expr inh, D3 antag, S2 tox, TGFb inhibitor)
COc1ccc(NC(=S)NC(NC(C)=O)C(Cl)(Cl)Cl)c([N+](=O)[O-])c1 (configuration not stated)	none
O=C(Nc1ccc(O)c2c(=O)cc(-c3ccccc3Cl)oc12)c1ccccc1Cl	none
CCN(Cc1ccncc1)Cc1ccc2c(c1)CN(C(=O)c1ccc(OC)cc1)CCO2	none (no result: ATXN2 expr inh, D3 ag, D3 antag, HepG2 tox, TGFb inhibitor)
O=C(COc1ccc(/C=N/NC(=O)c2ccncc2)cc1)Nc1cccc([N+](=O)[O-])c1	D3 antag inconclusive, TGFb inhibitor inconclusive
CC(=O)Nc1cc[n+](C(C)C(=O)c2ccc(Br)cc2)cc1 (configuration not stated)	D3 antag -84
Cc1ccc(C)c(N2CCN(CCCNC(=O)Cn3c(-c4cccs4)cc4ccccc43)CC2)c1	ATXN2 expr inh 25µM, S2 tox inconclusive, TGFb inhibitor 13µM (no result: D3 antag)
CC(C)(C)CC(C)(C)NC(=S)NC1CCN(Cc2ccccc2)CC1	ATXN2 expr inh inconclusive, D3 antag inconclusive, S2 tox inconclusive, TGFb inhibitor inconclusive
CCCCC(=O)O[C@H]1CC[C@H]2[C@@H]3CCc4cc(O)ccc4[C@H]3CC[C@]12C	ATXN2 expr inh inconclusive, S2 tox inconclusive
Cc1scc(C(=O)Nn2cnnc2)c1-c1ccccc1	D3 antag -55
CCOC(=O)C1=C(O)/C(=C/c2cn(CC(=O)NCC3CCCO3)c3ccccc23)SC1=Nc1ccc(C)cc1 (configuration not stated)	ATXN2 expr inh 10µM, S2 tox inconclusive
CC1=NN(c2ccccc2)C(=O)C1N=Nc1ccc(S(N)(=O)=O)cc1 (configuration not stated)	none
Cc1ccc(C(=O)N(Cc2cc3cccc(C)c3nc2N2CCC(O)CC2)C2CC2)cc1	none (no result: ATXN2 expr inh, D3 ag, D3 antag, HepG2 tox, TGFb inhibitor)
C[N+]1(CC(=O)c2ccc3ccccc3c2)CCOCC1	none (no result: ATXN2 expr inh, D3 ag, D3 antag, S2 tox)
O=C(Nc1c(-c2ccc3c(c2)OCO3)[nH][nH]c1=O)c1ccc2c(c1)OCO2	D3 antag -78
COc1cc(CNCc2ccccn2)ccc1OCc1ccc(Cl)cc1Cl	D3 antag -67, TGFb inhibitor inconclusive
O=c1cc(-c2ccccc2Cl)oc2ccc([N+](=O)[O-])c(O)c12	none
CCC1CCCCN1CCCNC(=O)c1ccc2c(c1)N(Cc1ccccc1F)C(=O)c1ccccc1S2(=O)=O (configuration not stated)	ATXN2 expr inh inconclusive, TGFb inhibitor 11µM (no result: D3 antag)
COC(=O)C1=C(C#N)NC(C)=C(C(=O)OC(C)C)C1c1cccc([N+](=O)[O-])c1 (configuration not stated)	none (no result: ATXN2 expr inh, D3 antag, HepG2 tox, S2 tox, TGFb inhibitor)
CO[C@H]1C[C@H](O[C@H]2[C@H](C)[C@@H](O[C@@H]3O[C@H](C)C[C@H](N(C)C)[C@H]3O)[C@@H](C)C[C@]3(CO3)C(=O)[C@H](C)[C@@H](O)[C@@H](C)[C@@H](C)OC(=O)[C@@H]2C)O[C@@H](C)[C@@H]1O	none (no result: ATXN2 expr inh, D3 antag, HepG2 tox, TGFb inhibitor)
CN(C)CCCC1(c2ccc(F)cc2)OCc2cc(C#N)ccc21 (configuration not stated)	D3 antag -59
Cn1cc(-c2cnn3c(N)c(Br)c([C@H]4CCCNC4)nc23)cn1	ATXN2 expr inh 0.39µM (no result: D3 ag, D3 antag, HepG2 tox, S2 tox, TGFb inhibitor)
O=C(O)c1cccc(NC(=S)NC(=O)c2cncc(Br)c2)c1	D3 antag -63 (no result: ATXN2 expr inh)
CCCCN1C(=N)N([C@@H](CCC)CN2CCC[C@H]2CN2C(N)=NC[C@@H]2Cc2ccccc2)C[C@H]1Cc1ccccc1	D3 antag -79
O=c1cc(N2CCN(Cc3ccccc3)CC2)[nH]c(=O)n1-c1cccc(C(F)(F)F)c1	none
Nc1nc(=S)c2n[nH]nc2[nH]1	none (no result: ATXN2 expr inh, D3 ag, D3 antag, S2 tox)
Nc1nonc1-n1nnc(C(=O)N/N=C/c2cccc(Cl)c2)c1CSc1ccccc1	D3 ag 38.8
